Assay outcomes from PubChem.
A selection: hits, their analogues and other compounds. The true share with any hit is near 1.6%.
KCNQ2 inh = blocks the rat KCNQ2 potassium channel | O88943 | CHO-K1 KCNQ2, FluxOR thallium flux, 20 min; hits give low values | B-score at 10 µM | 1.1% of 310,000 active | AID 2156;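 active = fluorescence ratio B-score at most minus 3 library SDs, with starting brightness B-score within 2 library SDs, cut at about -5.5 in these data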
KCNQ2 pot = enhances the rat KCNQ2 potassium channel; O88943; CHO-K1 KCNQ2, FluxOR thallium flux fluorescence; hits give high values; B-score at 10 µM; 0.54% of 310,000 active;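 active = fluorescence ratio B-score at least 3 SD of library B-scores, with initial fluorescence B-score within 3 of them, cut at about 5.3 in these data; same plate scores as AID 2156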;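 also: B-score of peak minus minimum over baseline fluorescence ratio after K+ and Tl+ stimulus; positive B-score means potentiation of KCNQ2 with more thallium influx and brighter signal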
KCNQ2 block conf = rat KCNQ2 channel inhibition, confirmatory screen; activity change, negative = inhibition, % at 10 µM; 57% of 1,000 active; shares compounds with KCNQ2 inh; KCNQ2-expressing cells, thallium flux; hits give low values;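 also: 0% = vehicle wells and values are ratio percent relative to vehicle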
KCNQ1 spec = KCNQ2 inhibitor that also affects human KCNQ1 channel; shares compounds with KCNQ2 inh; KCNQ1-expressing cells, FluxOR thallium flux fluorescence; hits give low values; activity change, negative = inhibition, % at 10 µM; 15% of 1,000 active; AID 493026;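 active = activity change at least 3 SD of negative controls below their mean in both duplicate wells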;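 also: CHO cells stably transfected with KCNQ1 and depolarized by potassium stimulus; peak minus minimum fluorescence over baseline after thallium addition; 0% = vehicle negative control and -100% = blank without thallium stimulus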
Target sequence (P51787 whole entry, looked up): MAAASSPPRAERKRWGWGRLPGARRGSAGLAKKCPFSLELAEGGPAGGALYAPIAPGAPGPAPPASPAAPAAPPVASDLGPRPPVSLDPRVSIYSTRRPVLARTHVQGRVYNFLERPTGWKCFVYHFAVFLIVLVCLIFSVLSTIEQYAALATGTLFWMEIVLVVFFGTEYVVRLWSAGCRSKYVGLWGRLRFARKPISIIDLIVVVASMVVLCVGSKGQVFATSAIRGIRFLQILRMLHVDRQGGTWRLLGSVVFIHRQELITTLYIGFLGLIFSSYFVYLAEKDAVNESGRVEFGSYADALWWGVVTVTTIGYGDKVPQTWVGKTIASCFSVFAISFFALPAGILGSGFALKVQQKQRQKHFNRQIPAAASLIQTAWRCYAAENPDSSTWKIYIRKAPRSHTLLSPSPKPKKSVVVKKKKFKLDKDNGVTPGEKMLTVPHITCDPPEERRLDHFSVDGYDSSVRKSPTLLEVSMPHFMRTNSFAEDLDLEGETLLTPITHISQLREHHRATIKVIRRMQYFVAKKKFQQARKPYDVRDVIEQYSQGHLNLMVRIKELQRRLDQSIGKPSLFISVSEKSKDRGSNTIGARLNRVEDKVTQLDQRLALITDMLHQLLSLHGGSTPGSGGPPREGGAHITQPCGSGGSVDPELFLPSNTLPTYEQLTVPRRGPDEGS
CHO Tl ctr = activity in parental CHO cells lacking KCNQ2. shares compounds with KCNQ2 inh. thallium flux counter-screen; hits give low values. activity change, % at 10 µM. 14% of 1,000 active;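 also: 0% = vehicle negative controls with stimulus buffer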
KCNQ2 patch conf = blocks rat KCNQ2 current in automated patch clamp. shares compounds with KCNQ2 inh. KCNQ2-expressing cells. calls only at 10 µM. 49% of 550 active. AID 588531
* marks the source's active call; other numbers are inactive results; i = inactive; x = no result shown; + = active, no number. Unless noted, no rule for the calls is given here.

SMILES | KCNQ2 inh | KCNQ2 pot | KCNQ2 block conf | KCNQ1 spec | CHO Tl ctr | others
CN(C)S(=O)(=O)c1ccc(N2CCCC2)c(C(=O)NNC(=O)COc2ccc(Cl)cc2)c1 | -7* | -7 | i | i | i
COc1cccc(NC(=O)Nc2ccc(C(C)(C)C)cc2)c1 | -8.7* | -8.7 | i | i | i
CCCOC(=O)C1C2C=CC(C3CC23)C1C(=O)OCC(=O)c1ccccc1 (configuration not stated) | -9.4* | -9.4 | i | i | i
O=c1c2ccccc2nc(SCc2ccc([N+](=O)[O-])cc2)n1-c1ccccc1 | i | x | x | x | x
Cc1cc(C)n(-c2ccnc3cc(Cl)ccc23)n1 | i | 0.06 | x | x | x
O=C(NCc1ccccn1)C(=O)NCC1OCCCN1S(=O)(=O)c1cc(F)ccc1F (configuration not stated) | i | x | x | x | x
Cc1cc(C(=O)CS(=O)(=O)c2ccc(F)cc2)cc(C)c1O | i | x | x | x | x
CCN(CC)S(=O)(=O)c1ccc(N(C)C)c(NC(=O)CSCc2c(C)noc2C)c1 | i | 0.15 | x | x | x
CN(C)S(=O)(=O)c1ccc(N2CCCC2)c(C(=O)NNC(=O)COc2ccccc2F)c1 | -8.3* | -8.3 | -22%* | i | i | KCNQ2 patch conf=+
Cc1ccc(N(CC2CO2)S(=O)(=O)c2ccc(C)cc2)cc1 (configuration not stated) | i | x | x | x | x
CCS(=O)(=O)n1nc(-c2ccccc2)nc1NCc1ccco1 | i | 0.01 | x | x | x
CCC1C(=O)C(CC)C(c2ccccc2)NC1c1ccccc1 (configuration not stated) | i | x | x | x | x
CC(C)(C)C(=O)Nc1ccccc1C(=O)NCCC(=O)Nc1ccccc1 | i | 0.56 | x | x | x
Cc1ccc(N2CCN(S(=O)(=O)c3ccc4oc(=O)ccc4c3)CC2)cc1Cl | i | x | x | x | x
Cc1cc(Cn2nc(C(=O)NCC3CC3)cc2-c2ccccc2)on1 | i | x | x | x | x
COc1ccc(C2NC(=O)NC(C)=C2C(=O)OC2CCC(C)CC2)cc1 (configuration not stated) | i | x | x | x | x
CCOC(=O)c1c(-c2ccccc2)csc1NC(=O)C(C)NCc1ccco1 (configuration not stated) | -7.2* | -7.2 | -31%* | i | i | KCNQ2 patch conf=i
Oc1ccccc1Nc1nc(NCc2ccco2)c2ccccc2n1 | i | x | x | x | x
O=C(CSc1nnc(-c2ccco2)n1Cc1ccco1)NCc1cccs1 | i | 0.13 | x | x | x
Cc1ccc(NS(=O)(=O)c2cccc(C(=O)NCC(c3ccc(F)cc3)N3CCOCC3)c2)cc1 (configuration not stated) | i | x | x | x | x
Cc1ccc(C)c(NC(=O)CSc2nnc(CSc3nc(C)cc(C)n3)n2Cc2ccco2)c1 | i | x | x | x | x
CC1CCN(c2oc(-c3ccccc3Cl)nc2C#N)CC1 | i | x | x | x | x
CCn1c(SCc2ccc(C#N)cc2)nnc1-c1cccc(Cl)c1 | i | x | x | x | x
COc1ccc(C)cc1NC(=O)CCCNC(=O)Cn1cnc2sc(C)c(C)c2c1=O | i | x | x | x | x
Cc1cc(Br)cc(Br)c1OCC(=O)NNC(=O)Nc1ccccc1 | i | x | x | x | x
SMILES | KCNQ2 inh | KCNQ2 pot | KCNQ2 block conf | KCNQ1 spec | CHO Tl ctr | others
COc1ccc(C(=O)CC(SCC(NC(C)=O)C(=O)O)c2ccc(Cl)cc2)cc1OC (configuration not stated) | i | x | x | x | x
c1ccc(-c2nc(-c3nccc4ccccc34)oc2-c2ccccc2)cc1 | -8.6* | -8.6 | i | i | i
O=C(NCC1CCCN(Cc2ccc3c(c2)OCCO3)C1)c1ccc2c(c1)OCO2 (configuration not stated) | i | 0.77 | x | x | x
CC(C)CC1Nc2ncnc(N3CCCCC3)c2N(Cc2ccc(Br)cc2)C1=O (configuration not stated) | i | x | x | x | x
Cc1ccc(OCC(=O)N2CCN(c3nnc(-c4ccc(C)cc4)c4ccccc34)CC2)cc1 | -7.7* | -7.7 | -33%* | i | i | KCNQ2 patch conf=+
COc1ccc(OC)c(/C=C/C(=O)N2CCCc3ccccc32)c1 | -7* | -7 | -38%* | i | i | KCNQ2 patch conf=i
COc1ccc(C(=O)CC(Nc2ccc([N+](=O)[O-])cc2)c2ccc(OC)cc2)cc1 (configuration not stated) | -11* | -11 | -26%* | i | i | KCNQ2 patch conf=i
O=C(O)c1ccccc1Nc1cc(Cl)c2nonc2c1[N+](=O)[O-] | i | 0.04 | x | x | x
Cc1cc(C)c(S(=O)(=O)N(C)c2ccccc2)c(C)c1 | -7.5* | -7.5 | -31%* | i | i | KCNQ2 patch conf=i
CC12CCC(=O)N1C(C(=O)Nc1ccc(Cl)c(Cl)c1)CS2 (configuration not stated) | i | x | x | x | x
COc1ccc(CCN(C)C(=O)c2cc(-c3ccc(C)cc3)nc3ccccc23)cc1OC | -6.7* | -6.7 | -45%* | -46%* | -42%* | KCNQ2 patch conf=+
C/C=C/c1ccc(OCCNCc2ccccc2)c(OC)c1 | i | x | x | x | x
COc1cc2c(C(=O)N3CCN(c4ccccc4C)CC3)c(C)oc2cc1Br | -11* | -11 | -22%* | i | i | KCNQ2 patch conf=i
Clc1ccc(COn2c(-c3ccccc3)nc3ccccc32)cc1 | -14* | -14 | i | i | i
Cc1cc(C(=O)Nc2ccccc2Cl)c2ccccc2n1 | -6.9* | -6.9 | -31%* | i | i | KCNQ2 patch conf=+
COc1cccc(NC(=O)CN2CCN(C(=O)c3ccco3)CC2)c1 | i | 0.15 | x | x | x
COCCN=C1N[C@@H](c2ccccc2)C(C(=O)OC)=C(C)N1Cc1ccccc1 | i | x | x | x | x
COC(=O)c1ccccc1NC(=O)C/C(C)=N/NC(=O)Cc1ccc(Cl)cc1 | i | x | x | x | x
C=CCCN(C(C(=O)OC)C(C)C)S(=O)(=O)c1ccccc1Br (configuration not stated) | i | 1.8 | x | x | x
Cc1cccc(C)c1OCc1cc(C(=O)N2CCC(C3CCCCC3)C2)no1 (configuration not stated) | i | x | x | x | x
COc1ccc(-c2cc(C(F)(F)F)n3ncc(C(=O)N4CCc5ccccc5C4)c3n2)cc1 | -6.8* | -6.8 | i | i | i
CCCCOC(=O)/C(=C/C=C/c1ccccc1)NC(=O)c1ccccc1 | -6.9* | -6.9 | -25%* | i | i | KCNQ2 patch conf=i
Cc1cccc(C(=O)Nc2ccc(C(=O)N/N=C/c3ccco3)cc2)c1 | i | 2.9 | x | x | x
COC(=O)c1sccc1-c1ccc(/C=N/OC(=O)c2cccs2)o1 | i | x | x | x | x
O=C(c1ccco1)N1CCC(c2nc3c(nnn3Cc3ccc(F)cc3)c(=O)[nH]2)CC1 | i | x | x | x | x
Cc1cccc(-c2noc(CN(C(=O)CCc3ccccc3)C(C)C)n2)c1 | -8* | -8 | -36%* | -36%* | -28%* | KCNQ2 patch conf=i
O=C(O)c1oc2ccccc2c1CSc1ccc(Cl)cc1 | i | 2.9 | x | x | x
Cc1ccccc1OCC(=O)NCCC1=CCCCC1 | -7.3* | -7.3 | i | i | i
Cc1ccccc1CN1CCCC(C(=O)Nc2ccccc2Oc2cccnc2)C1 (configuration not stated) | i | x | x | x | x
Cc1ccc([N+](=O)[O-])cc1NC(=O)c1ccc(CSc2ccccc2)cc1 | i | 0.57 | x | x | x
